Measurements from ChEMBL document CHEMBL1157539, “Thousands of chemical starting points for antimalarial lead identification” (Nature, 2010).

Tested on: Plasmodium falciparum
Experiment: GSK_TCMDC: Inhibition of Plasmodium falciparum 3D7 in whole red blood cells, using parasite LDH activity as an index of growth. Test compounds present at 2uM
Assay type: functional

Structure (SMILES)	Inhibition [%]
O=C(O)C(F)(F)F.Oc1ccc(CCNc2nc(NCc3ccccc3-c3cccc(Cl)c3)nc(N3CCNCC3)n2)cc1	84
Cc1nc(C)c(-c2ccc(Oc3ccc(OC(F)(F)F)cc3)cc2)c(O)c1I	95
CCCCOP(=O)(COc1ccc(CCN(CC(O)COc2cccc3[nH]c4ccccc4c23)CC(O)COc2cccc3[nH]c4ccccc4c23)cc1)C1CCCCC1 (stereo not given)	89
OC(CNCc1ccccc1)c1cc(OCc2ccccc2)cc(OCc2ccccc2)c1 (stereo not given)	98
COc1ccc2nc(C)cc(NC3Cc4ccccc4C3)c2c1.Cl	98
CN(C)CCNCc1ccc(-c2ccc3c(Nc4ccc(F)cc4Cl)ccnc3c2)o1	100
COc1ccc2nccc(N3CCC(SCCNS(=O)(=O)c4ccc5c(c4)NC(=O)CS5)C3)c2n1.Cl (stereo not given)	99
Cc1cccc(CCCNC(=O)CN(c2cccc(C(F)(F)F)c2)S(=O)(=O)c2ccc(C(F)(F)F)cc2)c1	96
COc1cc(NC(=O)c2sc(-c3ccc(Cl)cc3)cc2NC(=O)c2cccnc2)ccc1OCCN1CCCC1	94
c1ccc2[nH]c(-c3ccc(-c4ccc(CN5CCC(N6CCCCC6)CC5)cc4)s3)nc2c1	99
O=C(Nc1cccc(Cl)c1Cl)Nc1ccnc2ccccc12	100
Cc1cc(N2CCC(NS(=O)(=O)c3ccc(F)cc3)CC2)nc(Nc2cccc(C#N)c2)n1.O=C(O)C(F)(F)F	97
C=C[C@]1(C)C[C@@H](OC(=O)CSC2CN3CCC2C3)[C@@]2(C)C3C(=O)CC[C@@]3(CC[C@H]2C)[C@@H](C)[C@@H]1O.Cl (stereo not given in full)	91
CC(C)(CNC(=O)C1CCN(CCOCc2ccccc2)CC1)c1nc(-c2ccc(Cl)c(O)c2)c(-c2ccncc2)[nH]1.Cl	100
CCCN(CCC)CCCN(CCCN(CCC)CCC)c1cc(C)nc(Nc2ccc3cc(Br)ccc3c2)n1.Cl	98
CS(=O)(=O)CCNCc1cccc(-c2cc3c(Nc4ccc5c(cnn5Cc5ccccc5)c4)ncnc3s2)c1.O=C(O)C(F)(F)F	100
CN(C)c1ccc(CN2CCC(NC(=O)c3ccc(-c4ccccc4F)s3)CC2)cc1.O=C(O)C(F)(F)F	86
COc1ccc2nccc(N3CCC(CCNCc4ccc5c(n4)NC(=O)CO5)CC3)c2c1.Cl	100
CN(C)Cc1ccc(-c2ccc3c(Nc4ccc(Cl)cc4F)ccnc3c2)o1	100
CCCCCCN1CCC(NCc2ccc(C)cc2)CC1.O=C(O)C(F)(F)F	93

Structure (SMILES)	Inhibition [%]
O=C(Nc1ccc(F)c(F)c1)c1ccc(CN2CCCN(Cc3cccc(O)c3)CC2)cc1.O=C(O)C(F)(F)F	92
Cc1cccc2nc(-c3ccc(-c4cccc(C(=O)NCCN5CCCC5)c4)s3)[nH]c12	94
CC(=O)Nc1nc(N)c2c(ccc3c2ccn3CC(C)C)n1	94
Cc1nnc2c(N(C(=O)NCCc3ccccc3)C(=O)NCCc3ccccc3)cc3cc(Cl)ccc3n12	91
COc1cc(CNCCCCCCNCc2cc(OC)c(OC)c3ccccc23)c2ccccc2c1OC.CS(=O)(=O)O	100
O=C(Nc1ccnc(N2CC3CC2CN3Cc2cccc(O)c2)c1)c1ccc(F)cc1.O=C(O)C(F)(F)F (stereo not given)	92
Cc1cc(NC(=O)c2cc(Br)ccc2Cl)n(-c2nc(C)c(C)c(=O)[nH]2)n1	91
CC(CCCCC(=O)Nc1ccc(C(F)(F)F)cc1)NCC(O)c1cccc(Cl)c1 (stereo not given)	99
O=C(CCc1cccnc1)Nc1cccc(-c2ccc(-c3nc4cc(C(F)(F)F)ccc4[nH]3)cc2)c1	93
O=C(O)C(F)(F)F.Oc1ccc(CCNc2nc(NCc3ccccc3-c3ccc(F)cc3)nc(N3CCNCC3)n2)cc1	92
CCCCCCNc1cc(C)nc(NC(=N)Nc2cccc(C(F)(F)F)c2)n1	100
Nc1nc(-c2ccc3c(Nc4ccc(F)c(Cl)c4)ccnc3c2)cs1	100
CCNc1cc(C)nc(Nc2ccc(NC(=O)c3ccccc3Cl)cc2)n1	100
Cc1cccc2nc(-c3cccc(-c4ccc(CN5CCCC5CN)cc4)c3)[nH]c12.O=C(O)C(F)(F)F (stereo not given)	100
O=C(Nc1nc(-c2ccccn2)cs1)c1ccc(Br)s1	96
CC(=O)NCCNc1nccc(N2CCc3ncnc(Nc4ccc(OCc5ccccn5)c(Cl)c4)c3C2)n1	99
Cc1cccc2nc(-c3cccc(-c4cccc(CNCCCN5CCCC5=O)c4)c3)[nH]c12.O=C(O)C(F)(F)F	100
COc1ccc(C2CCN(CCCCNC(=O)c3ccc(NC(=O)c4ccc(Cl)cc4)cc3)C2)c(OC)c1 (stereo not given)	84
O=C(Nc1ccccc1N1CCOCC1)c1ncoc1-c1ccccc1C(F)(F)F	89
COc1ccc2nccc(NC(=O)C3CCC(NCc4cnc(SC)c([N+](=O)[O-])c4)CC3)c2n1.Cl (stereo not given)	89
